# Tau fluor counter – counter-screen for tau fibril formation inhibitors; tau K18 P301L Alexa594 fluorescence, heparin fibrillization; Potency, µM (top dose mostly 57.7 µM), for inactives: at the top dose activity change, negative = decrease; 0.93% of 280,000 active; AID 1463; note: potency is the fitted concentration of half-maximal effect; nearly all actives have a fitted effect of over 55% in size
#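 Human K18 P301L tau (15 uM unlabeled plus 0.24 uM Alexa 594-labeled, final) in 100 mM sodium acetate pH 7 was mixed with compound and 20 uM heparin and incubated 6 hr at 37 C.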
# Coupling enz – coupling enzyme interference in Giardia aldolase counter-screen; coupling enzyme system counterscreen, AmpLite Red fluorescence; activity change, negative = inhibition, % at 58.2 µM, hits read low; 0.67% of 290,000 active; AID 2472; in the data active = activity change below about -30%
#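 Coupling enzymes only (glyceraldehyde-3-phosphate) + compound, at 57.5 uM final, 10 min RT; add substrate/coupling/AmpLite Red mix, 20 min RT; fluorescence ex 525/em 598 nm. Actives flag coupling-system interference.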
# Tau fibril FP – blocks human tau fibril formation measured by polarization; P10636; K18 P301L tau heparin fibrillization, Alexa594 FP, 6 h; Potency, µM (doses to about 57.7 µM), for the others: at the highest dose activity, negative = inhibition, usual class: inhibitors; 0.39% of 280,000 active; AID 1468; note: potency is the fitted concentration of half-maximal effect; nearly all actives have a fitted effect of over 55% in size
# Target sequence (P10636 561-689 P618L limits assumed): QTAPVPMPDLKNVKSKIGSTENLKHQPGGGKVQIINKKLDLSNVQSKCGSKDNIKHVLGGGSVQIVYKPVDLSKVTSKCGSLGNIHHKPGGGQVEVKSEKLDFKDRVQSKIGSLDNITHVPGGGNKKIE
#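 Human K18 P301L fragment (15 uM unlabeled plus 0.24 uM Alexa 594-labeled) in 100 mM sodium acetate pH 7 with compound, aggregation induced by 20 uM heparin for 6 hr at 37 C. ThT (30 uM) added for 1 hr, then Alexa 594 FP read.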
# Tau fibril ThT – inhibitors of human tau fibril formation, thioflavin T binding. P10636. recombinant tau K18 P301L (four-repeat tau fragment), heparin-induced fibrillization, ThT fluorescence. Potency, µM (highest dose often 57.4 µM), inactives show at the highest dose activity, negative = inhibition, most hits filed as inhibitors. 2.1% of 270,000 active. AID 1460; note: potency is the fitted concentration of half-maximal effect; nearly all actives have a fitted effect of over 55% in size
#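 Aggregation was driven by heparin (20 uM final) acting on recombinant tau […] bearing P301L in 100 mM sodium acetate pH 7; fibrils were detected with Thioflavin T.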
# Sfp PPTase inh – blocks B. subtilis Sfp PPTase activity; 3.5% of 310,000 active; Biochemical Sfp PPTase activity, qHTS; Potency, µM, inactives show largest response in the series, negative = inhibition, hits mostly inhibitors;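 note: the enzyme is Sfp with the accession as filed and its product quenches rhodamine fluorescence; potency is the fitted concentration of half-maximal effect; 0% = enzyme reaction without inhibitor and -100% = no enzyme wells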
#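 Fluorescence-quenching assay with 15 nM Sfp, 5 uM rhodamine-CoA and 12.5 uM BHQ-2-labelled ybbR peptide in pH 7.6 Hepes/MgCl2 buffer. Enzyme was pre-incubated with compound for 15 min at room temperature. Rate was taken from the 30-min fluorescence change (525/598 nm).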
# G9a block – blocks human histone lysine methyltransferase G9a; 8.8% of 350,000 active; G9a H3K9 monomethylation, AlphaScreen, 2 h; Q96KQ7; Potency, µM (doses to about 102 µM), for inactives: at the top dose activity, negative = inhibition, usual class: inhibitors; note: potency is the fitted concentration of half-maximal effect; nearly all actives have a fitted effect of over 75% in size
# Target sequence (Q96KQ7 913-1193 limits assumed): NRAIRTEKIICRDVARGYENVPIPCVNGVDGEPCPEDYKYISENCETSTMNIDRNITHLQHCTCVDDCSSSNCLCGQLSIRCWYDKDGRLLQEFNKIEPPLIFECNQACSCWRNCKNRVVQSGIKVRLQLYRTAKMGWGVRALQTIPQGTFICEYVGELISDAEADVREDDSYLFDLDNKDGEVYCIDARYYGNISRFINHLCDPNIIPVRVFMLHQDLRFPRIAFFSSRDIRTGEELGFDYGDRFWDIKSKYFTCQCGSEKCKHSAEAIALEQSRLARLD
#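 Readings reflect AlphaScreen signal from monomethyl-H3K9 antibody detection. HMT at 20 nM; substrate b-H3K9 500 nM; cofactor SAM 20 uM; 2 h RT reaction; compounds tested as titrations in qHTS with 15 min preincubation.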
# * marks the source's active call; other numbers are inactive results; ? = inconclusive; / = no result shown; [ ] = dose if it differs, or a comment. Shown are actives, neighbours in structure and some others; about 11% of the full set was active somewhere. Unless noted, calls come from the whole dose curve; as a rule, active = well fitted curve in the direction sought with a large enough effect; inconclusive = small, poorly fitted or top-dose-only effect, or another doubt; inactive = no such curve, though single readings can be large; an effect the other way counts as inactive or inconclusive. Unless noted, % is set by controls: 0 for no effect and ±100 for the full control effect.
SMILES,Tau fluor counter,Coupling enz,Tau fibril FP,Tau fibril ThT,Sfp PPTase inh,G9a block
Cc1ccccc1Nc1nnc(SCC(=O)Nc2ccccc2[N+](=O)[O-])s1,-2%,0,0%,3%,4%,45µM*
CC(=O)c1c(C)oc2c1C(=O)c1ccccc1C2=O,-11%,-41*,4%,?,4%,-13%
CC(=O)c1cccc(NC(=O)c2cc(-c3ccco3)nc3ccccc23)c1,/,0,/,/,-10%,50µM*
COc1ccc(C2C(C(C)=O)=C(O)C(=O)N2CCN(C)C)cc1OC (centres undefined),5%,0,1%,5%,13%,50µM*
Cc1ccc(/C=C2\S/C(=N/S(=O)(=O)c3cccs3)NC2=O)cc1,-14%,14,0%,-20%,?,-8%[59 µM]
Fc1ccc(CN2CCCCCCC2)cc1,-2%,1,3%,-4%,-2%,10µM*
O=c1c2ccc(Cl)cc2[nH]c(=S)n1CCCN1CCOCC1,4%,-1,0%,3%,-12%,45µM*
O=C(O)C1Nc2c(C(=O)N3CCOCC3)cccc2C2C=CCC12 (centres undefined),?,-34*,?,14µM*,7.1µM*,8.9µM*
COc1ccc(C(=O)c2oc3ccccc3c2N)cc1,?,-9,15%,?,79µM*,-7%[12.7 µM]
CNC(=O)NC(=O)CSc1nc(-c2cccs2)c(C#N)c(=O)[nH]1,-8%,1,-4%,-7%,8%,6%
Nc1n[nH]c(N)c1N=Nc1ccc2c(c1)OCO2,-30%,-5,1%,14µM*,-8%,9%[59 µM]
COc1ccccc1N1CCN(S(=O)(=O)CCNC(=O)c2ccc(Br)o2)CC1,/,1,/,/,16%,-8%
Cc1cccc(NCc2ccc(N(C)C)cc2)n1,/,-1,/,/,4%,50µM*
COC(=O)c1ccc(OCC2c3cc(OC)c(OC)cc3CCN2C(=O)COc2ccc(Cl)cc2)cc1 (centres undefined),-18%,/,-4%,-8%,/,-2%[59 µM]
COc1cccc(CNC(=O)CC(c2ccc(F)cc2)N2Cc3ccccc3C2=O)c1 (centres undefined),-4%,/,7%,3%,/,-11%[59 µM]
COc1cccc(/C=C2/SC(=O)N(CC(=O)N3CCc4ccccc4C3)C2=O)c1OCC(=O)O,5%,13,0%,-9%,56µM*,-35%[59 µM]
COc1cc(/C=C2/C(=O)NN(c3ccc(Cl)c(Cl)c3)C2=O)cc([N+](=O)[O-])c1O,/,8,/,/,17%,18µM*
Cn1c(=O)c2c(-c3ccc(Cl)cc3)n(Cc3ccccc3)cc2n(C)c1=O,-17%,/,-6%,?,/,6%[59 µM]
COc1ccc(Cc2nnc(NS(=O)(=O)c3ccccc3)s2)cc1,-4%,10,2%,-8%,-2%,-38%
COC(=O)C1=C(C)N(C)C(=O)NC1c1cc(Cl)c(O)c(OC)c1 (centres undefined),-4%,3,2%,-9%,14%,-86%
CCOc1ccc(Cn2nnc3c(=O)[nH]c(C4CCN(C(=O)c5ccccc5)CC4)nc32)cc1,-23%,/,-7%,?,/,?
Cc1c(NC(=O)COC(=O)COc2ccc(Nc3ccccc3)cc2)c(=O)n(-c2ccccc2)n1C,-21%,2,9%,?,-8%,50µM*
CCOc1ccc(/C=C2\SC(=S)N(CC(=O)NCCCN3CCOCC3)C2=O)cc1,/,-1,/,/,-8%,?
O=C(c1cc2ccccc2o1)N1CCN(S(=O)(=O)c2ccc(F)c(F)c2F)CC1,/,/,/,/,/,7%[12.7 µM]
COc1ccc(NCC(=O)N/N=C/C(C)c2ccccc2)cc1 (centres undefined),-9%,2,8%,?,14%,28µM*
SMILES,Tau fluor counter,Coupling enz,Tau fibril FP,Tau fibril ThT,Sfp PPTase inh,G9a block
C/C(=C\c1ccc(C)o1)C(=O)c1c(C)cc(C)[nH]c1=O,6%,-2,-1%,-13%,32µM*,50µM*
CC(=O)NC1=NC(=O)/C(=C/c2cc(C)n(-c3cccc(C(=O)O)c3)c2C)S1,-28%,4,-8%,?,40µM*,20µM*
Cc1ccc(NC(=O)Cc2ccc(-n3c(C)nc4cccnc43)cc2)cc1C,-10%,/,-2%,-2%,/,-32%[59 µM]
COc1ccc(C(=S)N2CCOCC2)cc1OS(=O)(=O)c1ccccc1[N+](=O)[O-],-15%,1,4%,-5%,-29%,3.2µM*
CCC(C)n1ncn(-c2ccc(N3CCN(c4ccc(O)cc4)CC3)cc2)c1=O (centres undefined),-17%,2,-2%,?,-26%,7.9µM*
Cc1ccccc1OCC(=O)NCC(=O)N/N=C/c1cccc([N+](=O)[O-])c1,-2%,-2,2%,-12%,12%,12%
Cc1ccc2[nH]cc(C(c3ccccc3)c3cccs3)c2c1 (centres undefined),7.9µM*[quencher],/,?,?,/,-6%[59 µM]
CCCS(=O)(=O)N1CC(=O)N(c2cccc(Cl)c2)C(C)(C(=O)NC2CCCCC2)C1 (centres undefined),-1%,/,1%,2%,/,7%[59 µM]
Nc1n[nH]c(S(=O)(=O)CCCc2ccccc2)n1,3%,1,-4%,8%,15%,50µM*
CCOc1cccc2sc(N(CCCN(C)C)C(=O)c3ccc(S(=O)(=O)N4CCc5ccccc5C4)cc3)nc12,/,2,/,/,-29%,/
COc1ccc(NC(=O)c2ccco2)c([N+](=O)[O-])c1,-7%,4,0%,-22%,3%,?
COCCN=C1NN=C(c2cc(C)n(CC3CCCO3)c2C)CS1 (centres undefined),2%,-5,-11%,-17%,-29%,?
COc1ccccc1NS(=O)(=O)c1cccc(NC(=O)c2ccc3ccccc3n2)c1,?,-1,-17%,0%,9%,?
Nc1nn2c(C(F)(F)F)cc(=O)[nH]c2c1N=Nc1cccc(F)c1,?,1,-15%,7.9µM*,5%,?
CCOC(=O)Cc1ccc(NCc2ccc(Cl)cc2)cc1,-28%,-13,10%,?,-15%,50µM*
Cc1ccc(C(=O)c2oc3ccccc3c2NC(=O)COc2ccc(C(C)C)cc2)cc1,-7%,/,-12%,2%,/,18%[59 µM]
CCCN1CCc2c(sc(NC(=S)NC(=O)c3ccccc3)c2C#N)C1,?,1,2%,16µM*,50µM*,10µM*
CSc1nnc(-c2cccc(NC(=O)c3ccccc3)c2)n1C,-15%,0,-4%,-13%,1%,50µM*
COc1ccc(CC(=O)Nc2nc(C)cs2)cc1,-6%,2,-4%,-11%,3%,26%
Cc1cccn2c(=O)cc(COc3cccc(NC(=O)c4cccc(Cl)c4)c3)nc12,-14%,/,-3%,-4%,/,5%[59 µM]
Cc1ccc(NC(=S)c2nc3ccccc3[nH]2)cc1,?,-1,-2%,7.9µM*,12%,54%[0.501 µM]
CCOC(=O)N1CCN(S(=O)(=O)N2CCCC(C(=O)NCCCN3CCCCC3CC)C2)CC1 (centres undefined),/,/,/,/,10%,19%

# Assay outcomes (PubChem BioAssay)
